Screens: PubChem, National Center for Advancing Translational Sciences (NCATS)
The list is not random: actives were taken first. Their share in the collection is about 10%.
G9a inh = inhibitors of human histone lysine methyltransferase G9a. Q96KQ7. G9a H3K9 monomethylation, AlphaScreen, 2 h. Potency, µM (titrated, usually from 102 µM), without a hit: at the top dose activity, negative = inhibition, actives largely listed as inhibitors. actives 8.8% (n = 350,000); also: potency is read from the fitted curve at half-maximal effect; % is scaled to controls: 0 for no effect and ±100 for the full control effect; nearly all actives have a fitted effect of over 75% in size
Target sequence (Q96KQ7 913-1193 limits assumed): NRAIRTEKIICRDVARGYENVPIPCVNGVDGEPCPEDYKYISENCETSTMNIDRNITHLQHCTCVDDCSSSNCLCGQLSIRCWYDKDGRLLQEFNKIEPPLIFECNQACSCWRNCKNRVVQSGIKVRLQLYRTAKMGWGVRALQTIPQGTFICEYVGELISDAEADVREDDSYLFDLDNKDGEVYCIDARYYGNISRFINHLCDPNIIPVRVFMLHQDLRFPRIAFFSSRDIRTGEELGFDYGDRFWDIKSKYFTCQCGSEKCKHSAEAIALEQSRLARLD
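G9a (20 nM) preincubated 15 min RT with compounds, then 500 nM biotinylated H3K9 peptide and 20 uM SAM added; 2 h RT reaction. Monomethyl-H3K9 product detected by AlphaScreen with anti-H3K9me1 antibody, streptavidin donor and anti-rabbit IgG acceptor beads.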
HP1b chromo inh = inhibitors of HP1-beta chromodomain binding to methylated histone tails; P83916; AlphaScreen HP1-beta / biotin-H3K9me3 peptide binding; Potency, µM (top dose mostly 114 µM), for inactives: at the top dose activity change, negative = inhibition, usual class: inhibitors; actives 0.56% (n = 390,000); also: potency is read from the fitted curve at half-maximal effect; nearly all actives have a fitted effect of over 70% in size
Target sequence (P83916 whole entry, looked up): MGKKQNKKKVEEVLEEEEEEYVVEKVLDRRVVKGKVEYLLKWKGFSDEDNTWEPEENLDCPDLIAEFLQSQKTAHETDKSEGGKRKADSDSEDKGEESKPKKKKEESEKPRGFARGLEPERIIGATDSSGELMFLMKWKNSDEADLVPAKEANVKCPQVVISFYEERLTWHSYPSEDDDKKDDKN
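Compound inhibition of the preformed complex between 50 nM HP1-beta and 50 nM biotinylated H3K9me3 peptide was read by AlphaScreen. Buffer was PBS pH 7.4 with 0.01% Tween-20. Incubations ran 30 min at room temperature, with 10 ug/mL donor/acceptor beads.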
CtBP-E1A inh = inhibitors of CtBP/E1A interaction | AlphaScreen GST-E1A/His-CtBP binding, 1536-well; active compounds read low | activity change, % (concentration not given with the values) | actives 0.49% (n = 340,000) | AID 651724; in the data active = activity change below about -65%; inconclusive = mostly about -30% to -63%; also: % is scaled to controls: 0 for no effect and ±100 for the full control effect
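Protein mix (5X: 125 nM each GST-E1A, His-CtBP) was incubated with pinned compound 2 h at 37 deg C in dark, in 50 mM Tris pH 8.0 buffer with 300 mM NaCl. Glutathione donor and nickel acceptor beads followed; AlphaScreen signal read after 1 h.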
BAZ2B block = blocks human BAZ2B. actives 4.4% (n = 360,000). AlphaScreen BAZ2B-H3K14Ac peptide displacement. AID 504333. Potency, µM (series often up to 114 µM), inactives show at the top dose activity change, negative = inhibition, hits mostly inhibitors; also: potency is read from the fitted curve at half-maximal effect; % is scaled to controls: 0 for no effect and ±100 for the full control effect; nearly all actives have a fitted effect of over 60% in size
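Protein-peptide AlphaScreen: BAZ2B 50 nM, b-H3K14Ac 50 nM, 1x PBS pH 7.4 + 0.01% Tween-20. Preincubation 30 min RT; cpd 30 min RT (top 110 uM); beads 20 min RT, light-protected.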
Six1-Eya2 inh = blocks human Six1 binding to Eya2; Q15475+O00167; AlphaScreen GST-Six1/His-Eya2 binding, biochemical; active compounds read low; activity change, % (test concentration not listed); actives 0.56% (n = 360,000); AID 651725; in the data active = activity change below about -65%; inconclusive = mostly about -30% to -63%; also: % is scaled to controls: 0 for no effect and ±100 for the full control effect
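Six1/Eya2 binding was read as AlphaScreen signal after compounds were pinned into GST-Six1 plus His-tagged Eya2 (5X stock 250/500 nM) in pH 8.0 Tris/NaCl/TCEP buffer, beads added, then incubated 1 h, 37 C, dark.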
JMJD2A Tudor = blocks the human JMJD2A Tudor domain. O75164. AlphaScreen JMJD2A-Tudor / H3K4me3 peptide binding. Potency, µM (series often up to 114 µM), without a hit: at the top dose activity change, negative = inhibition, actives largely listed as inhibitors. actives 4.4% (n = 390,000); also: potency is read from the fitted curve at half-maximal effect; % is scaled to controls: 0 for no effect and ±100 for the full control effect; nearly all actives have a fitted effect of over 50% in size
Starred values were filed as active, the others as inactive; ? = inconclusive; nt = no result given; ! = a repeat was not active; [ ] = another dose, or the depositor's remark. Unless noted, calls follow the shape of the dose curve; as a rule, active = well fitted inhibition curve with a large enough effect; inconclusive = small, poorly fitted or top-dose-only effect; inactive = no such curve, though single readings can be large or run the other way.

SMILES	G9a inh	HP1b chromo inh	CtBP-E1A inh	BAZ2B block	Six1-Eya2 inh	JMJD2A Tudor
Cc1cccc(/C=N/NC(=O)c2c(-c3ccccc3)noc2C)c1O	nt	42%	?	25µM*	-19	?
CCCOc1ccc(-c2c(=O)n(O)c3ccccc3[n+]2[O-])cc1	9%[0.501 µM]	-18%	0	?	0	56µM*
S=c1[nH]nc(-c2cc(-c3ccccc3)n[nH]2)n1/N=C/c1ccc(Cl)c(Cl)c1	?	129%	-16	45µM*	-16	50µM*
Cc1cccc(CSc2ncccc2C(=O)O)c1	11µM*	42%	16	-28%	5	50µM*
O=c1oc2c(CN3CCOCC3)c(O)ccc2cc1-c1ccc(Cl)cc1	31%[59 µM]	184%	nt	112%	nt	26%
Cn1cc(P(=S)(N2CCOCC2)N2CCOCC2)cc1P(=S)(N1CCOCC1)N1CCOCC1	45µM*	3%	0	-9%	2	1%
CC(C)(C)n1[nH]c2c3c(ccc2c1=O)C(=O)c1ccccc1C3=O	?	18%	-15	-10%	?	-21%
Cc1cc(C=C2C(=O)c3ccccc3C2=O)c(C)n1C	40µM*	-3%	-2	-24%	0	-31%
COc1ccc(NC(=O)c2c(NCc3cccs3)sc3c2CCCCC3)cc1	7.9µM*	-5%	nt	40µM*	nt	50µM*
Oc1cccc2cc3cccc(O)c3c(O)c12	?	-8%	-23	40µM*	1	?
Cc1cc2oc(=O)cc(CN3CCCc4ccccc43)c2cc1C	8.9µM*	36%	-9	-31%	-5	-17%
Cc1ccccc1NC(=O)CN1CCN(C)CC1	10µM*	28µM*	8	28µM*	5	3.2µM*
O=C(Nc1ccc(N2CCOCC2)c(C(=O)O)c1)c1ccco1	56µM*	nt	nt	-1%	nt	nt
COc1ccccc1N1CCN(CC(=O)c2ccc3ccn(C(C)=O)c3c2)CC1	11µM*	41%	-12	-11%	-2	-27%
CN(C)CCOC(c1ccc(Cl)cc1)c1ccccn1 (configuration not stated)	45µM*!	71%	24	-2%	17	-6%
CCOc1ccc(Nc2nc(NCC3CCCO3)c3ccccc3n2)cc1 (configuration not stated)	40µM*	2%	-27	32µM*	-13	?
CCOc1ccc(/C(C)=N/N2C(=O)C(CC(=O)Nc3ccc(OC)cc3[N+](=O)[O-])SC2=Nc2cccc(C)c2C)cc1 (configuration not stated)	35µM*	9%	0	-38%	2	-29%
C[N+](C)(C)CC/C=C1/c2ccccc2CSc2ccccc21	?	43%	7	79µM*	-1	50µM*
Cc1ccc(-c2nn(-c3ccc(F)cc3F)c3c2cnc2ccc(F)cc23)cc1	0%[12.7 µM]	27%	nt	-2%	nt	2%
COCCNC(=O)CCn1c(=O)c2cc(OC)c(OC)cc2n(CC(=O)Nc2ccc(F)c(Cl)c2)c1=O	-1%[59 µM]	32%	nt	-14%	nt	-16%
Cc1cc(C)cc(OCCCC(=O)O)c1	-48%	20%	4	-2%	15	-15%
CC(C)Oc1cccc(C(=O)Nc2ccc3oc(-c4cccc(Cl)c4)nc3c2)c1	-8%[59 µM]	31%	nt	0%	nt	-8%
Cc1cc(=O)oc2c3c(cc(OCC(=O)N4CCC[C@H]4C(=O)O)c12)OC(C)(C)CC3	-9%[12.7 µM]	30%	?	7%	-71*	-16%
O=c1cc(C(F)(F)F)[nH]c(=S)n1-c1ccccc1	8.9µM*	?	6	-26%	5	79µM*
CC1(C)OC(C)(C)/C(=C/Nc2ccc(O)cc2)C1=O	8.9µM*	-27%	-3	?	-21	?
SMILES	G9a inh	HP1b chromo inh	CtBP-E1A inh	BAZ2B block	Six1-Eya2 inh	JMJD2A Tudor
CNC(=O)c1ccc(C)c(NC(=O)C2=C(C)OCCS2)c1	?	35%	6	7%	2	0%
O=C(CCCN1C(=O)/C(=C\c2cccs2)SC1=S)Nc1ccc(C(=O)O)cc1	-40%	-6%	-26	?	-28	-31%
COc1ccc(CNc2nc3c(-c4ccccc4)nnn3c3ccccc23)cc1	4%[59 µM]	44%	nt	-1%	nt	-13%
CC(/C=C/c1ccc(C)o1)=C\C(=O)O	8.9µM*	-16%	4	-3%	1	-31%
c1ccc2c(C3=NNC(=NC4CC4)SC3)c[nH]c2c1	13µM*	-7%	-12	-32%	-22	-34%
COc1ccc(S(=O)(=O)CC(=O)c2cc3cc(Br)ccc3oc2=O)cc1	25µM*	-16%[57 µM]	nt	45µM*	-11	?
CCC(C(=O)Nc1cccc(Cl)c1C)n1nc(C)c2sc3ccccc3c2c1=O (configuration not stated)	-8%[59 µM]	19%	nt	-8%	nt	-18%
O=C(COC(=O)Cc1ccc(Cl)cc1)NCc1ccco1	nt	?	-3	nt	-24	56µM*
O=C(NCCc1c[nH]c2ccccc12)[C@@H]1C[C@H]1[C@@H](NP(=O)(c1ccccc1)c1ccccc1)c1ccccc1	79µM*	nt	nt	?	nt	nt
Cc1ccc2[nH]c3c(NCc4ccco4)ncnc3c2c1	50µM*	-13%	21	?	-7	-33%
Cc1cccc(NC(=O)CN2C(=O)c3cccnc3Oc3ccc(Cl)cc32)c1C	-3%[59 µM]	13%	nt	7%	nt	-9%
COCCNC(=O)c1ccc2c(c1)NC(=O)CS2	-5%[59 µM]	22%	6	-6%	0	-5%
COc1ccc(S(=O)(=O)N(CCc2ccccc2)CC(=O)Nc2cc(C)cc(C)c2)cc1OC	-28%[59 µM]	6%	nt	-15%	nt	-28%
CC1(C)CSC(=NCCc2ccccc2)N1C(=O)c1ccc(C#N)cc1	2.8µM*	29%	18	?	-4	1%
Cc1ccc(NC(=O)CN(c2ccc(C)cc2)S(=O)(=O)c2cccc3nonc23)cc1	50µM*	-1%	-3	-32%	-13	?
